Experimental data reported in ChEMBL document CHEMBL1157539, “Thousands of chemical starting points for antimalarial lead identification” (Nature, 2010).

System: Plasmodium falciparum
Experiment: GSK_TCMDC: Inhibition of Plasmodium falciparum 3D7 in whole red blood cells, using parasite LDH activity as an index of growth. Test compounds present at 2uM
Type: functional

SMILES	Inhibition [%]
CCOC(=O)c1nc(-c2cc(Cl)nc(Cl)c2)[nH]c1NC(=S)NCc1ccc(NS(C)(=O)=O)cc1	100
Cc1ccc(NC(=O)c2ccc(CN3CCCN(Cc4cccc(O)c4)CC3)cc2)cc1F.O=C(O)C(F)(F)F	97
N#Cc1ccc2[nH]c(-c3cc(-c4cccc(F)c4)cnc3N)nc2c1.O=C(O)C(F)(F)F	100
Nc1ncc(-c2ccccc2)cc1/C=C/c1cccnc1	91
CC(C)COc1ccc(Cl)cc1Cc1ccc(-c2nc3ccc(F)c(F)c3[nH]2)o1	94
CC(C)c1sc(N2CCN(C)CC2)nc1C(=O)Nc1cccc2c1CCCC2.O=C(O)C(F)(F)F	98
COc1cccc(-c2cc3nc4c(c(NCCCn5ccnc5)n3n2)CCCC4)c1	100
Cc1cc(N2CCCC2)nc(Nc2ccc(NC(=O)Cc3ccccc3)cc2)n1	100
COc1ccc2cc(C=NNc3nc4ccccc4[nH]3)c(Cl)nc2c1	100
CCOc1ccc2nc3cc(NC(=O)c4ccco4)ccc3c(N)c2c1	100
CC(C)(C)c1cc(NC(=O)c2ccc(Cl)c([N+](=O)[O-])c2)cc(C(C)(C)C)c1	93
Cc1noc(C)c1-c1cccc(CNCc2cccc(-c3cccc(-c4nc5cccc(C)c5[nH]4)c3)c2)c1.O=C(O)C(F)(F)F	100
CN1CCN(Cc2c(O)ccc3c(=O)c(Oc4ccc(C(C)(C)C)cc4)c(C(F)(F)F)oc23)CC1	99
COc1cccc(-n2ncc3c(N/N=C/c4ccc(CN(C)CCN(C)C)cc4)ncnc32)c1	100
COc1ccc(NC(=O)[C@H](CC(C)C)Nc2cc(C)nc(Nc3ccccc3)n2)cc1.O=C(O)C(F)(F)F	100
N#Cc1c(N2CCN(c3ccc(F)cc3)CC2)nc(N)c2c(N)nc3c(c12)CC(=O)N3C1CC1	95
CC(C)(C)C(=O)Oc1ccc(CC2NCCc3cc(OC(=O)C(C)(C)C)c(OC(=O)C(C)(C)C)cc32)cc1OC(=O)C(C)(C)C (configuration not stated)	97
Cn1nc(-c2cccc(CN[C@@H]3CCc4ccc(O)cc43)c2)c2cnc(NCCCN3CCCC3)nc21	100
CC1(C)[C@H]2CC[C@@H](CNc3nc(NCCc4c[nH]cn4)nc(NCc4cc(F)ccc4F)n3)[C@@H]1C2	100

SMILES	Inhibition [%]
C[C@@H](Oc1cc(-n2cnc3ccc(NC(=O)NC(C)(C)C)cc32)sc1C(N)=O)c1ccccc1Cl	95
CO/C(=C\C=C\c1cc2cc(Cl)c(Cl)cc2[nH]1)C(=O)NCCCNCCN(C)c1ccccc1	100
CC(Cc1ccc(C(=O)N2CCN(C(=O)c3ccc(CC(C)NCCc4cccc(Cl)c4)cc3)CC2)cc1)NCCc1cccc(Cl)c1 (configuration not stated)	100
c1cn(-c2ccc(CNc3nccc(Nc4ccc(OCCN5CCOCC5)cc4)n3)cc2)cn1	100
Br.NCC(=O)NC12CC3CC(CC(C3)C1)C2	87
CN(C)CCCNc1nccc(N(C)c2ccc(NC(=O)Nc3cc(C(F)(F)F)ccc3F)cc2)n1.O=C(O)C(F)(F)F	93
COc1ccc(-c2ncnc(C(F)(F)F)c2-c2ccc(Cl)cc2)c(O)c1	100
CC1CN(c2cnn(Cc3ccc(NC(=O)Nc4ccc(F)cc4[N+](=O)[O-])cc3)c(=O)c2Cl)CC(C)N1.O=C(O)C(F)(F)F (configuration not stated)	89
O=C(NCc1cccc2ccccc12)C(c1cc2ccccc2o1)N1CCN(C(c2ccccc2)c2ccccc2)CC1 (configuration not stated)	99
COc1ccc(OC)c(-c2ccc(O)c(CNCC(C)c3ccccc3)c2)c1 (configuration not stated)	98
Cl.c1cc(-c2cc3ccc(C4=NCCN4)cc3[nH]2)ccc1C1=NCCN1	97
COc1cc(Cc2cnc(N)nc2N)c2c(c1OC)OC(C)C=C2 (configuration not stated)	87
Cc1ccccc1OCC(=O)Nc1ccc(-c2nc3cc4ccccc4cc3[nH]2)cc1	100
O=C1COc2ccc3ccccc3c21	99
C=CCNS(=O)(=O)c1ccc(NC(=O)C(C)Oc2ccc([N+](=O)[O-])cc2)cc1 (configuration not stated)	100
Cc1cc(OCC2CCCN(c3ncc(C(=O)NC4CC4)cc3Cl)C2)ccc1F (configuration not stated)	88
CC1(C)N=C(N)N=C(N)N1c1ccc(Oc2ccccc2)cc1.Cl	98
CS(=O)(=O)Nc1ccc(OCCCCCCOc2ccc(NS(C)(=O)=O)cc2)cc1	93
